HT1080 IDH1KD tx – kills HT-1080 cells with IDH1 knockdown; hit rate 2% among 360,000; AID 686971; HT-1080 IDH1 knockdown viability, ATP luminescence, 48 h; Potency, µM (series often up to 46.1 µM), for inactives: at the top dose activity, negative = toxicity, hits mostly cytotoxic;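 also: 0% = DMSO wells and -100% = cell-free medium wells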
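After a 2 h attachment period, IDH1KD HT-1080 cells took pin-transferred compound for 48 h at 37 °C; ATP-based luminescence after 10 min room-temperature reagent incubation reported viability.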
KB-V1 MDR tox – KB-V1 MDR subline cytotoxicity. AID 1347076. hit rate 3.4% among 400,000. KB-V1 MDR cells viability, CellTiter-Glo, 72 h. Potency, µM (series often up to 46.1 µM), actives largely listed as cytotoxic; also: nearly all actives have a fitted effect of over 60% in size
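Luminescent ATP read-out (CellTiter-Glo, 10 min) measures survival of drug-selected KB-V1 MDR cells after 72 h, 37 degrees C compound exposure. Medium: phenol-red-free DMEM, 10% FBS. Values from fitted concentration-response curves.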
HT1080-NT tox – kills 2HG-producing HT-1080-NT fibrosarcoma cells; HT-1080-NT fibrosarcoma viability, CellTiter-Glo ATP luminescence, 48 h; Potency, µM (doses to about 46.1 µM), inactives show top-dose activity, negative = less viability, hits mostly cytotoxic; hit rate 1.6% among 360,000;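 also: NT is the 2HG producing partner of a matched IDH1 knockdown line; 0% = DMSO-treated cells and -100% = media-only wells without cells; nearly all actives have a fitted effect of over 55% in size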
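Read-out is CellTiter-Glo luminescence after 10 minutes at room temperature, following 48 hours' compound treatment of HT-1080-NT cells (750 cells/well, RPMI, 5% FBS, 37 degrees C).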
KB-3-1 cytotox – KB-3-1 parental cell cytotoxicity; KB-3-1 viability, CellTiter-Glo ATP luminescence, 72 h; Potency, µM (series often up to 46.1 µM), hits mostly cytotoxic; hit rate 1.4% among 400,000; also: nearly all actives have a fitted effect of over 60% in size
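Multi-concentration cytotoxicity screen in KB-3-1 cells grown in DMEM lacking phenol red with 10% FBS. After 72 h at 37 °C with compound, ATP-dependent luminescence was recorded.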
DT40 TDP1 CPT – DT40-hTDP1 cell growth loss with CPT; Potency, µM (series often up to 46.2 µM), without a hit: top-dose activity change, negative = growth inhibition, most hits filed as inhibitors; chicken DT40 Tdp1-/-;hTDP1 cells + 20 nM CPT, ATP luminescence, 48 h; hit rate 12% among 420,000; AID 686979; also: nearly all actives have a fitted effect of over 55% in size
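Chicken DT40 Tdp1-/- cells stably complemented with human TDP1 were seeded at 400 cells/well in medium containing 20 nM camptothecin, exposed to pin-transferred compounds, and grown at 37 °C for at least 48 hr. Viability was read as ATP luminescence.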
TDP1 cell noCPT – qHTS for Inhibitors of human tyrosyl-DNA phosphodiesterase 1 (TDP1): qHTS in cells in absence of CPT | DT40 Tdp1-/- hTDP1 cells, no CPT, ATP luminescence, 48 h | Potency, µM (doses to about 46.2 µM), without a hit: at the top dose activity change, negative = growth inhibition, hits mostly inhibitors | hit rate 15% among 420,000 | AID 686978, 2013; also: nearly all actives have a fitted effect of over 55% in size
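A cellular qHTS used chicken DT40 cells lacking endogenous Tdp1 but carrying stably transfected human TDP1. Compounds were applied without camptothecin, and cell growth kinetics were judged by ATP-dependent luminescence after ≥48 hr.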
Active calls of the source: *; i = inactive; ? = inconclusive; · = no result given; [ ] = dose if it differs, or a comment. A selection: hits, their analogues and other compounds. The true share with any hit is near 19%. Calls follow the shape of the dose curve; as a rule, active = well fitted curve in the direction sought with a large enough effect; inconclusive = small, poorly fitted or top-dose-only effect, or another doubt; inactive = no such curve, though single readings can be large; an effect the other way counts as inactive or inconclusive. Unless noted, % is scaled to controls: 0 for no effect and ±100 for the full control effect; potency is read from the fitted curve at half-maximal effect.

SMILES	HT1080 IDH1KD tx	KB-V1 MDR tox	HT1080-NT tox	KB-3-1 cytotox	DT40 TDP1 CPT	TDP1 cell noCPT
O=C(NCCN1C(=O)S/C(=C\c2ccc(Cl)cc2)C1=O)c1ccc(F)c(S(=O)(=O)N2CCOCC2)c1	8%	i	5%	i	6.5µM*	5.8µM*
COC(=O)C1=C(C)Nc2nc3ccccc3n2C1c1ccccc1F (centres undefined)	-6%	?	-6%	i	?	?
Cc1cccc2cc(CN(Cc3ccco3)C(=O)Nc3cccc(C#N)c3)c(Cl)nc12	11µM*	12µM*	?	i	?	?
CCc1ccccc1N(C)C(=O)c1cc2c(=O)oc3ccccc3c2s1	·	i	·	i	-30%	?
CCc1nc2c(OCC(=O)N3CCOCC3)cccn2c1N(C)C(=O)COc1ccccc1	19%	i	8%	i	5%	-4%
C/C(=N\Nc1ccc([N+](=O)[O-])cc1[N+](=O)[O-])c1cccnc1	-6%	i	-15%	i	-12%	-7%
Cc1cccc(CNC(=O)c2ccc3nc(-c4ccccc4)c(-c4ccccc4)nc3c2)c1	·	i	·	i	21µM*	?
CCCC(=O)Nc1c(I)cc(I)c(CC(CC)C(=O)O)c1I (centres undefined)	·	·	·	·	8%	0%
O=S1(=O)N[C@H](Cc2ccccc2)COc2cc(N3CCC[C@H]3CO)ccc21	-1%	i	-3%	i	-21%	?
Cc1ccc(OCC(=O)NCc2ccco2)cc1C	12%	i	28%	i	-15%	-13%
COc1ccc(-c2noc(CSc3nnc(-c4ccncc4)n3-c3ccc(C)c(C)c3)n2)cc1	·	·	·	·	15µM*	13µM*
CCc1ccc(S(=O)(=O)c2cn(C)c3cc(N4CCCCC4C)c(F)cc3c2=O)cc1 (centres undefined)	·	i	·	i	?	15µM*
CC1(C)Cc2ccccc2/C(=C/C(=O)N2CCCCCC2)N1	?	i	-27%	i	16µM*	26µM*
COC(=O)COc1ccc2c(-c3ccc(OC)cc3)cc(=O)oc2c1	12%	i	16%	i	0.41µM*	-2%
CCc1ccc(NC(=O)c2sc3nc(C)c(Cl)c(C)c3c2NC(=O)c2ccccc2OC)cc1	·	i	·	?	·	·
COc1cc(C#N)ccc1OCC(=O)Nc1cccc(S(=O)(=O)N2CCCC2)c1	0%	16µM*	-10%	i	?	?
COc1ccc(C)cc1S(=O)(=O)Nc1ccc(F)cc1	-3%	i	-11%	i	5%	-10%
CC1=C(n2nnc([N+](=O)[O-])n2)C(c2cccnc2)C(C#N)=C(N)O1 (centres undefined)	-21%	i	3%	i	9.2µM*	?
O=C(NC(NC(=S)Nc1c(Cl)cc(Cl)cc1Cl)C(Cl)(Cl)Cl)OCc1ccccc1 (centres undefined)	?	12µM*	?	?	?	16µM*
Cc1ccc(-c2noc(CCC(=O)NCCN3CCN(Cc4ccccc4)CC3)n2)cc1	-9%	16µM*	-10%	?	?	18µM*
Cc1c(C(=O)NC2CC(=O)N(c3ccc4c(c3)OCCO4)C2)cccc1[N+](=O)[O-] (centres undefined)	10%	i	9%	i	7%	-15%
Cc1cc2oc(C(=O)Nc3ccc(S(N)(=O)=O)cc3)cc(=O)c2cc1C	·	i	·	i	2%	-23%
COc1cc(C(=O)N2CCN(C(=O)c3ccccc3)CC2)cc(OC)c1OC	6%	i	8%	i	2%	4%
COc1cc(-c2c(C#N)c(N)nc3c2c(C)nn3-c2ccc(C)c(C)c2)cc(OC)c1OC	11µM*	i	?	?	?	?
CCC(C)c1ccc(S(=O)(=O)N2CCN(C(=O)COc3ccc4c(C)cc(=O)oc4c3)CC2)cc1 (centres undefined)	-6%	i	1%	i	?	15µM*
SMILES	HT1080 IDH1KD tx	KB-V1 MDR tox	HT1080-NT tox	KB-3-1 cytotox	DT40 TDP1 CPT	TDP1 cell noCPT
CCCCNC(=O)[C@@H]1CC=C[C@@H]2CCN(Cc3ccc(OC)c(OC)c3)C(=O)[C@@H]21	·	?	·	i	?	?
CCc1ccc(-c2cc(C)no2)cc1S(=O)(=O)N1CCN(c2ccccc2)CC1	?	?	?	?	16µM*	?
COc1ccc(C=NNC(=O)NN=Cc2ccc(OC)c(OC)c2)cc1OC	?	?	?	?	?	21µM*
CCOc1ccc(S(=O)(=O)Nc2cc(S(=O)(=O)N3CCOCC3)ccc2OC)cc1	0%	i	11%	i	2%	-21%
C=CCN(C(=O)CNC(=O)c1cccs1)C(C(=O)NC(C)(C)C)c1ccccc1 (centres undefined)	14%	i	-1%	i	1%	1%
O=c1ccnc(Nc2ccc([N+](=O)[O-])cc2)[nH]1	?	i	?	i	?	?
CC1(Br)C(Sc2ccccc2[N+](=O)[O-])=Nc2ccccc21 (centres undefined)	?	?	6.5µM*	?	21µM*	23µM*
CN1CCN(c2ncnc3ccc(-c4ccoc4)cc23)CC1	·	·	·	·	12µM*	23µM*
O=C1NC[C@H](CCCCN2CCN(Cc3ccccc3)C(=O)C2=O)N(CCc2ccccc2)C1=O	0%	i	23%	i	-12%	-16%
CCOc1ccc(NC(=O)c2oc3ccccc3c2NC(=O)Cc2cccc(C)c2)cc1	·	i	·	i	-28%	?
CCCNC(=O)c1c2c(nc3ccccc13)C(=O)N(C1CCCCC1)C2	·	i	·	i	-3%	-21%
N=c1ccn(Cc2cccc(F)c2)cc1	-22%	i	?	23µM*	?	18µM*
CCC(C)[C@H](NC(=O)N1CCn2c1nc1ccccc12)C(=O)NCCc1ccc(OC)c(OC)c1 (some centres undefined)	0%	i	-11%	i	15µM*	16µM*
CNC(=O)COC(=O)c1cccnc1SC	0%	i	-4%	i	1%	-12%
O=C(NC(=S)Nc1cccc(NC(=S)NC(=O)c2ccccc2)c1)c1ccccc1	-18%	i	-11%	i	9.2µM*	10µM*

Screening data as filed in PubChem BioAssay.
